# A selection: hits, their analogues and other compounds. The true share with any hit is near 3.5%.
# FBW7 activator: FBW7 E3 ligase activators, primary screen, biochemical, AlphaScreen, human. F-box/WD repeat-containing protein 7 (Homo sapiens), Q969H0. AlphaScreen FBW7–phospho-cyclin E peptide binding, activator screen. normalized activity (activation), % at 26.1 µM. 650,000 compounds, 0.13% hits; in the data active = normalized activity above about 1.9%;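 also: purified mutant Fbw7 with reduced substrate affinity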
# Target sequence (Q969H0 whole entry, looked up): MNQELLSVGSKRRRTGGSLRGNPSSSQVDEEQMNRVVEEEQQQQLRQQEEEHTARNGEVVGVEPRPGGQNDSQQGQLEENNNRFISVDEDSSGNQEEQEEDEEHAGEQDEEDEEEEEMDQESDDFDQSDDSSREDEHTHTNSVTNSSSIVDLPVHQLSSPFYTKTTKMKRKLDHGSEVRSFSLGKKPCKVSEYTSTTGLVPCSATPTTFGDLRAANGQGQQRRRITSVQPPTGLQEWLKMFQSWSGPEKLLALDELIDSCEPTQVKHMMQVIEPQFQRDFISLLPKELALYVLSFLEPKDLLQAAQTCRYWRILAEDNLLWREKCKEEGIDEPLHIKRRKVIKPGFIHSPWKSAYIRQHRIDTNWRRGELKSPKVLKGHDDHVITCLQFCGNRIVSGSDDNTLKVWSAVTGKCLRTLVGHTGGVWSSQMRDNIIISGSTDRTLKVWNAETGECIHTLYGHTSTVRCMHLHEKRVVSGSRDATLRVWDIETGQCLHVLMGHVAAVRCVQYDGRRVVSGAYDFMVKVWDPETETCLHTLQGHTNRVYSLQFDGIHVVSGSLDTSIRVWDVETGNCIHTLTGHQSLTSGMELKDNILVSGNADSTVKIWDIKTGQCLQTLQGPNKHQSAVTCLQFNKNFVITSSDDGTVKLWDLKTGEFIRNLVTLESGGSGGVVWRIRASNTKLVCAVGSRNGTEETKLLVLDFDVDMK
# TEAD-YAP block: TEAD-YAP interaction inhibition, primary screen, TEAD-YAP interaction inhibitor project, luminescence, HEK-TIYL cells; TEAD-Gal4/YAP UAS-luciferase luminescence; inhibition, % at 9.12 µM; 640,000 compounds, 1.4% hits; AID 1259422, 2018; in the data active = inhibition above about 32%
# GPR151 ag: activators of human GPR151, primary screen, cell-based, PathHunter beta-arrestin, luminescence. PathHunter beta-arrestin GPR151 cells. activation, % at 11.2 µM. 650,000 compounds, 1% hits. AID 1508602, 2020; in the data active = activation above about 4.9%
# MITF primary: MITF inhibitors, primary screen, biochemical, AlphaScreen, human; 650,000 compounds, 0.91% hits; inhibition, % at 2.6 µM; AID 1259374, 2018; AlphaScreen MITF homodimerization, bead proximity signal; in the data active = inhibition above about 50%
# A number is an active result; 0 = inactive.
SMILES,FBW7 activator,TEAD-YAP block,GPR151 ag,MITF primary
O=C(CCSCCc1ccccn1)Nc1cccc([N+](=O)[O-])c1,0,0,0,0
O=C(c1cc([N+](=O)[O-])ccc1N1CCCCC1)N1CCN(c2ccccc2)CC1,0,47.5,0,0
CN1CCN(c2ccc(-c3nc4ccc(C(N)=O)cc4s3)cc2)CC1,0,44.2,0,0
Cc1cccc(NC(=O)c2cnc(N3CCN(c4ncccn4)CC3)c3ccccc23)n1,0,53,0,0
CCCNC(=O)c1ccnc(N2CCCC(C(=O)N(CC)CC)C2)c1 (configuration not stated),0,0,0,0
CC1CCN(Cc2cc(Cl)c3cccnc3c2O)CC1,0,45.6,0,0
O=C(NCc1ccco1)c1ccc2cncc(-c3cc4ccccc4o3)c2n1,0,54,0,0
O=[N+]([O-])c1cc(-c2ccc(/C=N\n3cnnc3)o2)ccc1O,0,0,0,57.6
Cc1ccc(S(=O)(=O)N(CC(=O)NCc2ccccn2)Cc2ccccc2)cc1,0,0,0,0
O=C(Nc1ccc(N2CCOCC2)cc1)c1csc(Br)n1,0,51.9,0,0
COc1ccc(-c2nc(C(N)=O)c3[nH]c(=O)n(-c4ccc(C)cc4)c3n2)cc1O,0,67,0,0
COc1ccc(C(=O)Nc2ncc(Cc3ccc(F)cc3)s2)cc1OC,0,55,0,0
CC(C)Cc1nnc2sc(NC(=O)C(C)C)nn12,0,0,0,0
COc1ccccc1NC(=O)N1CCC(c2nc3ccc(C)cc3[nH]2)CC1,0,64,0,0
Cc1ccc(F)c(CN2CCN3C(=O)[C@@H](CC(C)C)NC(=O)[C@H]3C2)c1,0,0,0,0
O=C(Cn1cnc2ccccc2c1=O)NCCC(=O)Nc1cccc(C(F)(F)F)c1,0,0,0,0
O=S(=O)(NCC1CCCO1)c1ccc(-c2ccc(S(=O)(=O)NCC3CCCO3)cc2)cc1 (configuration not stated),0,52,0,0
O=C(c1ccc2c(=O)n(Cc3ccc4c(c3)OCO4)c(=S)[nH]c2c1)N1CCC(N2CCCCC2)CC1,0,0,0,0
CCCOC(=O)C1=C(C)NC2=C(C(=O)CCC2)C1c1cc(Br)c(O)c(OCC)c1 (configuration not stated),0,0,0,0
Oc1cccc(-c2cnn3c(NCc4ccco4)ccnc23)c1,0,89,0,0
CN(Cc1cc(Cl)c2cccnc2c1O)C1CCCCC1,0,83,0,0
CCC1=C[C@@H]2CN(C1)Cc1c([nH]c3ccccc13)[C@@](C(=O)OC)(c1cc3c(cc1OC)N(C)[C@H]1[C@@](O)(C(=O)OC)[C@H](OC(C)=O)[C@]4(CC)C=CCN5CC[C@]31[C@@H]54)C2,0,65,0,0
Cc1c(NS(=O)(=O)c2ccc([N+](=O)[O-])cc2)c(=O)n(-c2ccccc2)n1C,2.0,0,0,0
CC(=O)Oc1cccc(N2Cc3ccccc3C2=O)c1,0,73,0,0
O=C(O)CN1C(=O)/C(=C\c2cc(Cl)ccc2O)SC1=S,0,0,0,0
SMILES,FBW7 activator,TEAD-YAP block,GPR151 ag,MITF primary
Cc1ccn2cc(-c3cccc(NC(=O)c4ccccc4)c3)nc2c1,0,0,0,0
Cc1cc2c(cc1C)NC(c1cc3c(cc1[N+](=O)[O-])OCO3)C1=C(CC(C)(C)CC1=O)N2 (configuration not stated),0,72,0,0
CS(=O)(=O)c1cc(C#N)c(N2CCNCC2)nc1-c1ccc(Cl)cc1,0,0,0,0
CCCNC(=O)c1cc(-c2cccc(O)c2)on1,0,52.6,0,0
CSc1nc2ccc3nc(NC(=O)c4ccc(S(=O)(=O)N5CCCC(C)C5)cc4)sc3c2s1 (configuration not stated),0,0,0,0
CC(=O)Nc1ccc(Nc2cc(C)nc3c(C)cc(C)cc23)cc1,0,0,0,0
Cc1cc(SCC(=O)NCc2ccc(F)cc2)nc(=O)[nH]1,0,0,0,0
CC1(C2CCN(C(=O)Cc3ccsc3)CC2)NC(=O)N(C2Cc3ccccc3C2)C1=O (configuration not stated),0,0,0,0
CCOC(=O)C1=C(C)NC2=C(C(=O)C(C(=O)OCC)C(c3ccccc3OC)C2)C1c1cc(OC)ccc1OC (configuration not stated),0,0,0,0
COc1cc(C(=O)Nc2nnc(C)s2)c(Br)c(OC)c1OC,0,0,0,0
CCCCNc1nc(Cl)nc2nc(NCCO)n(Cc3ccccc3)c12,0,0,0,0
O=C(Nc1ccc2sccc2c1)c1ccc2c(c1)OCO2,0,71.5,0,0
COc1cccc(-c2cc3ccc(OC(C)=O)cc3oc2=O)c1,0,58,0,0
Cc1ccc(-c2ccc3c(c2)CC(CNC(=O)Cc2nc(-c4ccccc4)n[nH]2)O3)nc1 (configuration not stated),0,0,0,0
CC1(C)CC(=O)C2=C(C1)OC1(C)OC(=O)CC21 (configuration not stated),0,0,0,0
COc1ccc(N2C(=O)/C(=C\c3ccc([N+](=O)[O-])o3)C(=O)NC2=S)cc1,0,0,0,79
O=C(c1ccccc1)c1ccc(C(=O)N2CCN(c3ccccc3)CC2)o1,0,0,0,0
O=C1Nc2c(I)cccc2C1=O,0,0,0,0
Cc1ccn2cc(-c3ccc(NC(=O)CCc4ccccc4)cc3)nc2n1,0,0,0,0
COc1cccc(N2CC(O)=C(c3nc4ccccc4[nH]3)C2=N)c1,0,37,0,0
COc1ccccc1/C=C/c1nc2ccccc2c(=O)o1,0,0,0,0
COc1ccc(Cc2cnc(NC(=O)c3sc4ccccc4c3Cl)s2)cc1,0,48,0,0
COc1ccc(/C=C(/C#N)c2nc3ccccc3[nH]2)cc1,0,0,0,0
c1csc(CCNc2ncnc3sc4c(c23)CCC4)c1,0,37.0,0,0
COC(=O)c1c(NC(=O)CSc2nnc3sc4ccccc4n23)sc(Cl)c1-c1ccccc1,0,0,0,0
SMILES,FBW7 activator,TEAD-YAP block,GPR151 ag,MITF primary
COc1ccc(N/C=C(\C#N)C(N)=S)cc1OC,0,37.9,0,0
Nc1c(C(=O)Nc2cccc(C(=O)O)c2)sc2nc3c(cc12)CCC3,0,57.5,0,0
COc1cc(C2C=C(c3ccc(Cl)cc3)Nc3nnnn32)cc(OC)c1OC (configuration not stated),0,55.2,0,0
Cc1nc(CN(C)C(=O)c2cc(COc3ccc4ncccc4c3)on2)cs1,0,37,0,0
CCC(Sc1nc2cc(OC)c(OC)cc2c2nc(C)nn12)C(=O)NCc1ccco1 (configuration not stated),0,0,0,0
COc1ccc(CCNc2nc(Nc3cccnc3)nc3c2ncn3-c2ccccc2)cc1,0,37,0,0
CN(Cc1ccccc1)c1ccnc2c(-c3cccc(CO)c3)cnn12,0,76,0,0
N#Cc1cc(N2CCCC2)c([N+](=O)[O-])cc1C#N,0,0,0,0
CCCCOc1ccc(C(=O)N/C(=C\c2ccc(Br)cc2)C(=O)Nc2ccccc2Cl)cc1,0,0,0,0
c1ccc(-n2cnc3c(NCc4nc5ccccc5[nH]4)nc(-c4ccc(N5CCOCC5)nc4)nc32)cc1,0,44.3,0,0

# Screening data as filed in PubChem.
